The values below come from PubChem BioAssay (EPA / NIEHS).

Calls of active or inactive are those of the source. The calls were made as follows: active = hit-call score of the fitted dose curve at least 0.9, where 1 is the maximum; inactive = score below 0.9.

Read-out in one assay: Decorin, DCN (gene 1634)
In words: BSK_MyoF_Decorin: BioMAP Diversity Plus: MyoF Assay for Decorin Biomarker Activity (AID 2284265). The settings on record: primary human lung fibroblasts. In outline: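 Human lung fibroblast cultures were dosed for 24 h, and decorin was then measured by ELISA. Parallel cultures were stained with sulforhodamine B for total protein as a cytotoxicity check. Gain of signal was fitted relative to DMSO.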

Read-out in assay [1]: KRT18 (gene 3875)
The assay is described as follows: BSK_BF4T_Keratin818: BioMAP Diversity Plus: BF4T Assay for Keratin 818 Biomarker Activity (AID 2284266). The settings on record: primary human bronchial epithelial cells with fibroblasts. Summed up:
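Keratin 8/18 levels quantified by ELISA after 24 h chemical treatment of bronchial epithelial cell/dermal fibroblast co-cultures, fitted in positive direction relative to DMSO. Parallel SRB staining tracks overt cytotoxicity.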

Assay [2] can be described thus: BSK_MyoF_SRB: Viability Assessment in the BioMAP Diversity Plus: MyoF Assay (AID 2284267).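 Also: total protein by SRB absorbance in parallel cultures as cytotoxicity measure; cells assessed 24 h after compound addition.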 The settings on record: primary human lung fibroblasts. In outline:
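In this viability endpoint, fibroblasts from human lung are treated for 24 h, TCA-fixed, SRB-stained (0.1%) and read at 560 nm. Gain of signal relative to DMSO defines activity.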

Read-out in assay [3]: Matrix Metallopeptidase 1 (MMP1), MMP1 (gene 4312)
In words: BSK_MyoF_MMP1: BioMAP Diversity Plus: MyoF Assay for Matrix Metallopeptidase 1 (MMP1) Biomarker Activity (AID 2284268). The following applies: primary human lung fibroblasts. In outline: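 Human lung fibroblast primary cells; MMP1 measured by ELISA 24 h after dosing, fitted in the positive direction relative to DMSO. Parallel SRB staining (0.1%, after 10% TCA fixation, 560 nm) assesses overt cytotoxicity.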

Read-out in assay [4]: TIMP metallopeptidase inhibitor 1 (TIMP1), TIMP1 (gene 7076)
The assay is described as follows: BSK_MyoF_TIMP1: BioMAP Diversity Plus: MyoF Assay for TIMP metallopeptidase inhibitor 1 (TIMP1) Biomarker Activity (AID 2284269). The following applies: primary human lung fibroblasts. In outline: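 Fibroblasts from human lung are dosed with chemical, cultured 24 h, and assayed for TIMP-1 by ELISA. Increases over the DMSO baseline are scored, with SRB total-protein staining run in parallel for cytotoxicity.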

Read-out in assay [5]: Matrix Metallopeptidase 3 (MMP3), MMP3 (gene 4314)
The assay is described as follows: BSK_BF4T_MMP3: BioMAP Diversity Plus: BF4T Assay for Matrix Metallopeptidase 3 (MMP3) Biomarker Activity (AID 2284271). The settings on record: primary human bronchial epithelial cells with fibroblasts. Summed up:
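MMP-3 level read by ELISA after 24 h chemical exposure of bronchial epithelial cell/dermal fibroblast co-cultures, fitted upward relative to DMSO. Parallel cultures stained with 0.1% SRB after TCA fixation gauge overt cytotoxicity.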

Read-out in assay [6]: Tissue plasminogen activator (tPA), PLAT (gene 5327)
The assay is described as follows: BSK_BF4T_tPA: BioMAP Diversity Plus: BF4T Assay for Tissue plasminogen activator (tPA) Biomarker Activity (AID 2284272). The settings on record: primary human bronchial epithelial cells with fibroblasts. Summed up: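 tPA level quantified by ELISA at 24 h post-treatment in bronchial epithelial/dermal fibroblast co-cultures, gain of signal scored against DMSO baseline. Parallel cultures stained with 0.1% SRB (560 nm) to flag overt cytotoxicity.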

Read-out in assay [7]: urokinase Plasminogen Activator (uPA), PLAU (gene 5328)
The assay is described as follows: BSK_BF4T_uPA: BioMAP Diversity Plus: BF4T Assay for urokinase Plasminogen Activator (uPA) Biomarker Activity (AID 2284275). The settings on record: primary human bronchial epithelial cells with fibroblasts. In outline:
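uPA levels measured by ELISA at 24 hours in BF4T cultures (bronchial epithelial cells plus dermal fibroblasts) and compared with DMSO; cytotoxicity tracked in parallel cultures by sulforhodamine B staining.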

Read-out in assay [8]: Matrix Metallopeptidase 9 (MMP9), MMP9 (gene 4318)
The assay is described as follows: BSK_BF4T_MMP9: BioMAP Diversity Plus: BF4T Assay for Matrix Metallopeptidase 9 (MMP9) Biomarker Activity (AID 2284276). The settings on record: primary human bronchial epithelial cells with fibroblasts. In outline: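 MMP-9 levels were measured by ELISA after 24 h exposure of bronchial epithelial cell/dermal fibroblast co-cultures, with DMSO as baseline. Parallel cultures were stained with 0.1% SRB after TCA fixation, read at 560 nm, to flag overt cytotoxicity.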

Read-out in assay [9]: Intercellular Adhesion Molecule 1 (ICAM1), ICAM1 (gene 3383)
In words: BSK_BE3C_ICAM1: BioMAP Diversity Plus: BE3C Assay for Intercellular Adhesion Molecule 1 (ICAM1) Biomarker Activity (AID 2284278).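 Also: cell-surface ICAM-1 protein level quantified by ELISA.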 The following applies: primary human bronchial epithelial cells. In outline: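 hu bronchial epithelial primary cells, 24 h cpd exposure, ICAM-1 ELISA; gain-of-signal fit vs DMSO baseline.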

Read-out in assay [10]: Interleukin-8 (IL8), CXCL8 (gene 3576)
In words: BSK_BE3C_IL8: BioMAP Diversity Plus: BE3C Assay for Interleukin-8 (IL8) Biomarker Activity (AID 2284280). The following applies: primary human bronchial epithelial cells. Summed up: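 Primary human bronchial epithelial cells (BE3C system) were exposed to test chemical for 24 h, and IL-8 levels were then measured by ELISA. Activity was fitted in the positive (gain-of-signal) direction against a DMSO negative-control baseline.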

Read-out in assay [11]: Epidermal growth factor receptor (EGFR), EGFR (gene 1956)
In words: BSK_BE3C_EGFR: BioMAP Diversity Plus: BE3C Assay for Epidermal growth factor receptor (EGFR) Biomarker Activity (AID 2284281). The following applies: primary human bronchial epithelial cells. Summed up:
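Human primary bronchial epithelial cells were exposed to compound for 24 h, and cell-surface EGFR was then quantified by ELISA. Activity was fitted in the positive direction against the DMSO vehicle baseline.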

Read-out in assay [12]: KRT18 (gene 3875)
In words: BSK_BE3C_Keratin818: BioMAP Diversity Plus: BE3C Assay for Keratin 818 Biomarker Activity (AID 2284282). The settings on record: primary human bronchial epithelial cells. Summed up: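 In this multiplexed primary-cell system, bronchial epithelial cells were dosed and harvested at 24 h. Keratin 8/18 was determined by ELISA and analysed for increases over DMSO controls.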

Read-out in assay [13]: Matrix Metallopeptidase 9 (MMP9), MMP9 (gene 4318)
In words: BSK_BE3C_MMP9: BioMAP Diversity Plus: BE3C Assay for Matrix Metallopeptidase 9 (MMP9) Biomarker Activity (AID 2284283). The following applies: primary human bronchial epithelial cells. Summed up: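 Human primary bronchial epithelial cells exposed 24 h to compound. MMP9 quantified by ELISA. SRB total-protein staining of parallel cultures assesses cytotoxicity. Positive-direction fit relative to DMSO.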

Read-out in assay [14]: Plasminogen activator inhibitor-1 (PAI1), SERPINE1 (gene 5054)
The assay is described as follows: BSK_CASM3C_PAI1: BioMAP Diversity Plus: CASM3C Assay for Plasminogen activator inhibitor-1 (PAI1) Biomarker Activity (AID 2284284).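 Also: PAI-1 protein level measured by ELISA 24 h after dosing.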 The settings on record: primary human coronary artery smooth muscle cells.

Read-out in assay [15]: Interleukin-8 (IL8), CXCL8 (gene 3576)
The assay is described as follows: BSK_IMphg_IL8: BioMAP Diversity Plus: IMphg Assay for Interleukin-8 (IL8) Biomarker Activity (AID 2284277). The settings on record: primary human endothelial cells with macrophages. In outline: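 IL-8 levels were measured by ELISA 24 h after dosing in primary human venular endothelial cell–macrophage cultures, referenced to DMSO; parallel SRB staining monitored overt cytotoxicity.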

Read-out in assay [16]: Interferon-inducible T-cell alpha chemoattractant (ITAC), CXCL11 (gene 6373)
In words: BSK_BE3C_ITAC: BioMAP Diversity Plus: BE3C Assay for Interferon-inducible T-cell alpha chemoattractant (ITAC) Biomarker Activity (AID 2284279). The settings on record: primary human bronchial epithelial cells. Summed up: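 BE3C cells (human primary bronchial epithelium), 24 h compound exposure, I-TAC by ELISA, DMSO = negative control/baseline, positive fitting direction.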

Take `O=P(O)(O)OCCC(F)(F)C(F)(F)C(F)(F)C(F)(F)C(F)(F)C(F)(F)F`: the outcome with Decorin, DCN (gene 1634) was “inactive”; in the assay with KRT18 (gene 3875) [1], “inactive”; in [2], “inactive”; in [3], “inactive”; in assay [4], “inactive”; in assay [5], “inactive”. The result in assay [6], in [7], in assay [8], in assay [9], in assay [10] and in assay [11] was inactive. The outcome (with KRT18 (gene 3875) [12]; in assay [13]; in assay [14]) was inactive.
As for `FC(F)(F)C(F)(F)C(F)(F)C(F)(F)C(F)(F)C(F)(F)C(F)(F)C(F)(F)F`, the outcome with Decorin, DCN (gene 1634) is “inactive”; with KRT18 (gene 3875) [1], “inactive”; in assay [2], “inactive”; in [3] it was “inactive”; in assay [4], “inactive”; in assay [5], “inactive”. In addition, the result (in assay [6]; in assay [8]; in assay [9]; in assay [10]; in [11]; with KRT18 (gene 3875) [12]) was inactive. The result in assay [13] and in assay [14] was inactive.
Take `C=CC/C=C/C/C=C/C/C=C/C`: the outcome is “inactive” with Decorin, DCN (gene 1634); “inactive” in assay [2]; “inactive” in assay [3]; “inactive” in assay [4].
Turning to `CO[Si](OC)(c1ccccc1)c1ccccc1`, the outcome was “inactive” with Decorin, DCN (gene 1634) and “inactive” in [4]. For the same compound, the AC50 is 29.4 µM (active) in [2] and 28.9 µM (active) in [3].
Consider `CC(=O)Nc1ccc(N=Nc2cc(C)ccc2O)cc1`, for which the outcome was “inactive” with Decorin, DCN (gene 1634); “inactive” in [2]; “inactive” in assay [4]. In addition, the AC50 in assay [3] is 31 µM (active).
For the compound `FC(F)(F)C(F)(F)C(F)(F)C(F)(F)C(F)(F)CCI`, the outcome with Decorin, DCN (gene 1634) was “inactive”; in the assay with KRT18 (gene 3875) [1], “inactive”; in assay [2] it was “inactive”; in [3], “inactive”; in assay [4], “inactive”; in assay [5], “inactive”. The outcome (in [6]; in assay [8]; in assay [9]; in [10]; in assay [11]; in the assay with KRT18 (gene 3875) [12]) was inactive. The outcome in assay [13] and in [14] was inactive.
On to `C=CC(F)(F)C(F)(F)C(F)(F)C(F)(F)C(F)(F)C(F)(F)C(F)(F)C(F)(F)C=C`, for which the outcome is “inactive” with Decorin, DCN (gene 1634); “inactive” with KRT18 (gene 3875) [1]; “inactive” in [2]; “inactive” in assay [3]; “inactive” in [4]; “inactive” in assay [5]. Also, the outcome in [6], in assay [8], in assay [15], in assay [9], in assay [10] and in [11] was inactive. In addition, the outcome (with KRT18 (gene 3875) [12]; in assay [13]; in assay [14]) was inactive.
Turning to `FC(F)(Br)C(F)(F)C(F)(F)C(F)(F)C(F)(F)C(F)(F)Br`, the outcome with Decorin, DCN (gene 1634) was “inactive”; with KRT18 (gene 3875) [1] it was “inactive”; in assay [2], “inactive”; in [3], “inactive”; in [4], “inactive”; in assay [5], “inactive”. The outcome in assay [6], in [8], in assay [15], in assay [9], in [16] and in assay [10] was inactive. Further, the outcome (in assay [11]; with KRT18 (gene 3875) [12]; in assay [13]; in [14]) was inactive.
Regarding `CCCCCCOC(=O)c1ccccc1O`, the outcome (in [9]; in assay [10]; in [11]; in the assay with KRT18 (gene 3875) [12]; in assay [13]; in [14]) was inactive.
As for `CCCCCCCCCCCCCCCC[N+](C)(C)Cc1ccccc1`, the AC50 with Decorin, DCN (gene 1634) is 9.35 µM (active); in assay [2], 5.13 µM (active); in [3], 2.7 µM (active); in [4] it was 8.14 µM (active).

As a reminder, the AC50 is the concentration at which the activity in the assay is half-maximal.
